# From publication PMC11062922 (Nature Chemical Biology, 2023)
# Like-named read-outs stand apart in the source and are kept apart here.
# Legend:
# Design in all cases: species or system human, MV4-11 + K-562 + COLO205 + SK-N-BE2 + OVCAR-8
# DDR1 = details: read-out: apparent Kd, n = 1
# DDR2 = details: read-out: apparent Kd, n = 1
# FLT3 = details: read-out: apparent Kd, n = 1
# RET = details: read-out: apparent Kd, compound concentrations: 100 nM and 1000 nM (sheet 'Samples'), n = 1
# CSNK2A1;CSNK2A3 = details: read-out: apparent Kd; compound concentrations: 100 nM and 1000 nM (sheet 'Samples'), CATDS: 0.33639720251881999; n = 1
# CSNK2A2 = details: read-out: apparent Kd; compound concentrations: 100 nM and 1000 nM (sheet 'Samples'), CATDS: 0.39667360391151801; n = 1
# PRKAA2 = details: read-out: apparent Kd; compound concentrations: 100 nM and 1000 nM (sheet 'Samples'), CATDS: 0.28519609584928202; n = 1
# CSNK1D = details: read-out: apparent Kd, n = 1
# CSNK1E = details: read-out: apparent Kd; compound concentrations:100 nM and 1000 nM (sheet 'Samples'); n = 1
# MAPK14 = details: read-out: apparent Kd, compound concentrations: 100 nM and 1000 nM (sheet 'Samples'), n = 1
# MAPKAPK2 = details: read-out: apparent Kd, n = 1
# PIK3CD = details: read-out: apparent Kd; compound concentrations:100 nM and 1000 nM (sheet 'Samples'); n = 1
# PKN3 = details: read-out: apparent Kd; compound concentrations:100 nM and 1000 nM (sheet 'Samples'); n = 1
# PIK3CA = details: read-out: apparent Kd; compound concentrations:100 nM and 1000 nM (sheet 'Samples'); n = 1
# SMC4 = details: read-out: apparent Kd; compound concentrations:100 nM and 1000 nM (sheet 'Samples'); n = 1
# ZAK = details: read-out: apparent Kd; compound concentrations:100 nM and 1000 nM (sheet 'Samples'); n = 1
# RPS6KA1 = details: read-out: apparent Kd; compound concentrations: 100 nM and 1000 nM (sheet 'Samples'), CATDS: 0.20748336668369699; n = 1
# FLT4 = details: read-out: apparent Kd; compound concentrations: 100 nM and 1000 nM (sheet 'Samples'), CATDS: 0.39951332259871902; n = 1
# MAP3K1 = details: read-out: apparent Kd; compound concentrations: 100 nM and 1000 nM (sheet 'Samples'), CATDS: 0.16547922944675; n = 1
# HCK = details: read-out: apparent Kd; compound concentrations: 100 nM and 1000 nM (sheet 'Samples'), CATDS: 9.2745081986231104E-2; n = 1
# IRAK3 = details: read-out: apparent Kd; compound concentrations: 100 nM and 1000 nM (sheet 'Samples'), CATDS: 7.7549132648748395E-2; n = 1
# LYN = details: read-out: apparent Kd; compound concentrations: 100 nM and 1000 nM (sheet 'Samples'), CATDS: 7.2911258996188402E-2; n = 1
# MAPK11 = details: read-out: apparent Kd; compound concentrations: 100 nM and 1000 nM (sheet 'Samples'), CATDS: 7.9880632684471306E-2; n = 1
# PIP4K2C = details: read-out: apparent Kd; compound concentrations: 100 nM and 1000 nM (sheet 'Samples'), CATDS: 6.71745626151799E-2; n = 1
# RIPK3 = details: read-out: apparent Kd; compound concentrations: 100 nM and 1000 nM (sheet 'Samples'), CATDS: 7.1422785641186204E-2; n = 1
# TNK1 = details: read-out: apparent Kd; compound concentrations: 100 nM and 1000 nM (sheet 'Samples'), CATDS: 0.18276083287815401; n = 1
# TP53RK = details: read-out: apparent Kd; compound concentrations: 100 nM and 1000 nM (sheet 'Samples'), CATDS: 6.3683372655405995E-2; n = 1
# YES1 = details: read-out: apparent Kd; compound concentrations: 100 nM and 1000 nM (sheet 'Samples'), CATDS: 0.118526844217484; n = 1
# PBK = details: read-out: apparent Kd; compound concentrations: 100 nM and 1000 nM (sheet 'Samples'), CATDS: 0.53596365658376799; n = 1
# [1] = compound concentrations:100 nM and 1000 nM (sheet 'Samples')
smiles,measurement,setting,value
COC(=O)Nc1nc2ccc(Oc3ccc(NC(=O)Nc4cccc(Cl)c4)cc3)cc2[nH]1.Cl [GW589961A],potency estimated from few doses,"DDR1; compound concentrations: 100 nM and 1000 nM (sheet 'Samples'), CATDS: 0.527903704232491",0.199 µM
same,potency estimated from few doses,"DDR2; compound concentrations: 100 nM and 1000 nM (sheet 'Samples'), CATDS: 0.19207540013006",1.55 µM
same,potency estimated from few doses,"FLT3; compound concentrations: 100 nM and 1000 nM (sheet 'Samples'), CATDS: 0.237161124657183",0.874 µM
same,potency estimated from few doses,RET; CATDS: 0.213543633827599,1.14 µM
CC1=C(C(=O)Nc2ccc3[nH]ncc3c2)C(c2ccc(F)cc2)NC(=O)N1 (centres unmarked) [GSK180736A],potency estimated from few doses,CSNK2A1;CSNK2A3,0.978 µM
same,potency estimated from few doses,CSNK2A2,0.718 µM
same,potency estimated from few doses,PRKAA2,1.41 µM
Cc1cccc2c(-c3ccncc3)c(-c3ccc(F)cc3)nn12.Cl [GW461487A],potency estimated from few doses,CSNK1D; [1],0.605 µM
same,potency estimated from few doses,CSNK1E,0.879 µM
same,potency estimated from few doses,MAPK14; CATDS: 0.14248163391639501,0.94 µM
same,potency estimated from few doses,MAPKAPK2; [1],0.565 µM
same,potency estimated from few doses,PIK3CD,0.152 µM
same,potency estimated from few doses,PKN3,1.42 µM
COC(=O)Nc1nc2cc(Oc3ccc(NC(=O)Nc4cccc(SC)c4)cc3)ccc2[nH]1.Cl [GW697999A],potency estimated from few doses,DDR1; [1],0.194 µM
same,potency estimated from few doses,DDR2; [1],0.618 µM
same,potency estimated from few doses,FLT3; [1],0.332 µM
same,potency estimated from few doses,PIK3CA,0.205 µM
same,potency estimated from few doses,PIK3CD,0.0921 µM
same,potency estimated from few doses,SMC4,2.01 µM
same,potency estimated from few doses,ZAK,1.91 µM
Nc1nc(-c2ccccc2F)c(-c2ccnc3ccccc23)s1 [GW560459X],potency estimated from few doses,"CSNK1D; compound concentrations: 100 nM and 1000 nM (sheet 'Samples'), CATDS: 0.216607074037657",1.18 µM
same,potency estimated from few doses,MAPK14; CATDS: 0.25122803409734401,0.843 µM
same,potency estimated from few doses,"MAPKAPK2; compound concentrations: 100 nM and 1000 nM (sheet 'Samples'), CATDS: 0.38711156152007697",0.389 µM
same,potency estimated from few doses,RPS6KA1,1.32 µM
CN(c1ccc2c(c1)nc(NCc1ccc(F)cc1)n2C)c1ccnc(Nc2ccc(CS(C)(=O)=O)cc2)n1.Cl [GW813244A],potency estimated from few doses,"DDR1; compound concentrations: 100 nM and 1000 nM (sheet 'Samples'), CATDS: 0.20099617628952601",0.841 µM
same,potency estimated from few doses,FLT4,0.166 µM
same,potency estimated from few doses,MAP3K1,1.84 µM
same,potency estimated from few doses,RET; CATDS: 0.40344037001579403,0.163 µM
COc1cc(Nc2nccc(-c3c(-c4cccc(NC(=O)c5c(F)cccc5F)c4)nn4ncccc34)n2)cc(OC)c1OC [GSK327238A],potency estimated from few doses,"DDR1; compound concentrations: 100 nM and 1000 nM (sheet 'Samples'), CATDS: 6.8880271318571995E-2",1.83 µM
same,potency estimated from few doses,HCK,0.926 µM
same,potency estimated from few doses,IRAK3,1.36 µM
same,potency estimated from few doses,LYN,1.58 µM
same,potency estimated from few doses,MAPK11,1.27 µM
same,potency estimated from few doses,MAPK14; CATDS: 7.1692025023195896E-2,1.65 µM
same,potency estimated from few doses,PIP4K2C,1.96 µM
same,potency estimated from few doses,RET; CATDS: 0.140384770008642,0.45 µM
same,potency estimated from few doses,RIPK3,1.66 µM
same,potency estimated from few doses,TNK1,0.305 µM
same,potency estimated from few doses,TP53RK,2.3 µM
same,potency estimated from few doses,YES1,0.592 µM
Cn1c(-c2ccncc2)c(-c2ccc(F)cc2)c2ncccc21 [RO1155240-000],potency estimated from few doses,"CSNK1D; compound concentrations: 100 nM and 1000 nM (sheet 'Samples'), CATDS: 0.46855924192133103",2.25 µM
same,potency estimated from few doses,PBK,1.72 µM
COC(=O)Nc1nc2cc(Oc3ccc(NC(=O)Nc4ccccc4)cc3)ccc2[nH]1.Cl [GW694590A],potency estimated from few doses,"DDR1; compound concentrations: 100 nM and 1000 nM (sheet 'Samples'), CATDS: 0.58971878257752297",0.426 µM
same,potency estimated from few doses,"DDR2; compound concentrations: 100 nM and 1000 nM (sheet 'Samples'), CATDS: 0.43397569756313797",0.799 µM
